The campaign covered roughly 69,000 compounds. About 8,600 (12%) showed an effect of 50% or more. Only a selection was taken, and strong results are over-represented in it overall.
These molecules were tested on Plasmodium berghei (assay: Screen against P. berghei liver stage (PbLuc), transformed with Luciferase, at 10uM). Details: tested at 10 uM.
Type: functional, HepG2

In order of rising INHIBITION:
1. Cn1cccc1C(O)CNC(=O)c1ccc(C(F)(F)F)cc1 (stereo not drawn)  -118%
2. COc1ccc(C2CCCN2C(=O)c2ccnc(NC3CC3)c2)cc1 (stereo not drawn)  -59.3%
3. CCCN(Cc1ccccc1O)S(=O)(=O)N(C)CC  -58%
4. CC(CNCc1ccc(Cl)c(Cl)c1)Oc1ccccn1 (stereo not drawn)  -41.8%
5. Cc1ccc(CN2CCC3(CC2)C(=O)N(CC(C)C)CCN3C)s1  -31.9%
6. CCOC(=O)CSc1nnc(C(N)CC(C)C)o1 (stereo not drawn)  -28.4%
7. O=C(c1ccno1)N1CCC2(CC1)C(=O)Nc1ccccc12  -19.5%
8. Cc1cccc(N2CCC3(CCCN(C(=O)c4cccnc4)C3)C2)n1 (stereo not drawn)  -19.1%
9. CCOc1ccc(S(=O)(=O)N(CCOC)Cc2ccoc2)cc1F  -17.7%
10. COCCn1cnnc1C1CCCN(C(C)C)C1 (stereo not drawn)  -16.5%
11. CCN1CCC(CC(=O)NCCc2nc(O)cc(O)n2)CC1  -16.3%
12. CC(C)c1n[nH]c(C2CN(C(=O)CCc3cscn3)CCO2)n1 (stereo not drawn)  -15.52%
13. CCc1[nH]ncc1C(=O)N1CCCC(n2cc(C)cn2)C1 (stereo not drawn)  -12.2%
14. NC(=O)C1CCN(C(=O)c2cccn2Cc2cccs2)CC1  -12.1%
15. NCc1cccc(-c2cccnc2C(=O)NCCN2CCCC2)c1  -8.58%
16. CC1c2ncc(Cn3cncn3)n2CCN1CC1CCOCC1 (stereo not drawn)  -8.28%
17. CN(Cc1cnn(C)c1)C(=O)Cn1c(CS(C)(=O)=O)nc2ccccc21  -7.11%
18. CC(C#N)CN(C)C(=O)CCNC(=O)C(C)(C)C (stereo not drawn)  -6.91%
19. O=C(NCc1cccnc1)Nc1cc(C(F)(F)F)c[nH]c1=O  -5.77%
20. Cc1nc[nH]c1CN(C)Cc1cnn(-c2ccc(F)cc2)c1  -5.22%
21. Cn1cc(NC(=O)C2CC(c3ccccc3)C2)ccc1=O (stereo not drawn)  -5.1%
22. O=C(NC1CC1)N1Cc2[nH]nc(COc3cccnc3)c2C1  -4.02%
23. Cc1ccccc1OCC(=O)N1CCCC(CNS(C)(=O)=O)C1 (stereo not drawn)  -3.8%
24. C=c1occc1=C1NC(c2cccc(CN3CCOCC3)c2)=NO1  -2.69%
25. O=S(=O)(C1CC1)N1CCO[C@H]2[C@H](OCC3CC3)CC[C@@H]21  -2.35%
26. CCS(=O)(=O)N1C[C@H]2CN(Cc3cccc(C)c3)C(=O)[C@H]2C1  -1.36%
27. Cc1cccc(N2CCC3(CCCN(C(=O)c4cccnc4)C3)CC2)n1  -1.26%
28. COCCN(Cc1ccoc1)S(=O)(=O)c1ccc(F)c(C)c1  0.348%
29. C1CC(CN2C[C@@H]3C[C@@H](c4nnc(C5CC5)o4)O[C@@H]3C2)CCO1  3.58%
30. CC(=O)NCCNC(=O)NCc1ccc(Br)cc1Cl  4.41%
31. Cc1noc(C)c1CNC(=O)Nc1ccc(N2CCOC(C)C2)cc1 (stereo not drawn)  5.94%
32. CCOCC1COCCC12CCN(C(=O)CCOC)CC2 (stereo not drawn)  8.67%
33. CC(C)N(Cc1ccc(Cl)c(Cl)c1)C(=O)Cn1cncn1  9.55%
34. CN(CC(=O)NS(=O)(=O)c1ccsc1)Cc1ccccc1  9.76%
35. N#Cc1ccccc1N1CCCN(C(=O)NCc2cc[nH]n2)CC1  10%
36. CCN(Cc1cccc(-c2ccncc2)c1)S(N)(=O)=O  11.7%
37. CN1CCC2(CCN(C(=O)c3cccnc3)C2)C1 (stereo not drawn)  12.2%
38. CC(c1ccc(Br)cc1)N1CCCN(C(N)=O)CC1 (stereo not drawn)  12.3%
39. Cc1ccc(S(=O)(=O)NC(=O)CCc2ccccc2)cc1N(C)C  12.589%
40. CN(C)C(=O)C1OC2(CCN(C(=O)c3ccco3)CC2)c2ccccc21 (stereo not drawn)  12.7%
41. c1cnn(-c2ccc(CN3CCCC(Cn4cncn4)C3)cc2)c1 (stereo not drawn)  13.3%
42. CC(C)N1CCC2(CCN(C(=O)c3cccnc3)CC2)C1  15.4%
43. CCOc1ccccc1-c1cc(N)[nH]n1  16.2%
44. O=C(c1ccnnc1)N1CCC2(CC1)CCN(C(=O)c1cccnc1)C2  16.8%
45. COc1ccc(CNCC(C)Oc2ccccn2)cc1Cl (stereo not drawn)  17%
46. CC(=O)NCC(=O)N1CCC2(CC1)CN(c1cccnc1)C(=O)CO2  17.1%
47. CN(C)Cc1cccc(-c2cccnc2C(=O)NCC2CC2)c1  18.4%
48. CC(CN1CCOC1=O)NC(=O)c1ccccc1Oc1ccccc1 (stereo not drawn)  18.4%
49. CS(=O)(=O)N1CCOCC2(CCN(C(=O)c3cccnc3)CC2)C1  18.5%
50. Cc1ccc(C(=O)N2CCC3(CCCN(c4ccc(C)nn4)C3)C2)cn1 (stereo not drawn)  18.6%
51. O=C(O)C(c1ccc(O)cc1)N1CCC(N2CCSCC2)CC1 (stereo not drawn)  18.6%
52. CCN(Cc1ccoc1)C(=O)NC1CCN(CC2CC2)C1 (stereo not drawn)  19.3%
53. Cc1cccc(N2CCC3(CCN(C(=O)c4cccnc4)CC3)C2)n1  19.5%
54. Cc1ccc(-c2nnc(C(C)N3CCc4cncnc4C3)o2)cc1 (stereo not drawn)  22.1%
55. Cc1nn(C)c(C)c1CNCc1cccnc1N1CCOCC1  22.5%
56. CCC(=O)NCC(CC)Oc1cccc(F)c1 (stereo not drawn)  23%
57. CC(c1cccc(S(N)(=O)=O)c1)N(C)CCCOc1ccccc1 (stereo not drawn)  23.4%
58. Cc1cccc(CC(=O)NS(=O)(=O)c2ccc(F)c(F)c2)c1  23.5%
59. CC(C)c1nn(C)c(N2CCOCC2)c1CNCCC(=O)N(C)C  24.95%
60. O=C(c1ccoc1)N1CCC2(CC1)C(=O)Nc1ccccc12  25.4%
61. O=S(=O)(CCN1CCCCC1Cn1cccn1)c1ccccc1 (stereo not drawn)  25.8%
62. COCCN(Cc1cccnc1)S(=O)(=O)c1ccc(F)cc1C  26%
63. CCC(CNC(=O)COC)Oc1cccc(F)c1 (stereo not drawn)  26.7%
64. Cc1occc1C(=O)N1CCC2(CCN(C(=O)c3cccnc3)C2)CC1  28.5%
65. COCCN(Cc1cccnc1)S(=O)(=O)c1cccc(F)c1F  29.4%
66. CCN(Cc1cccc(-c2ccncc2)c1)S(C)(=O)=O  29.6%
67. Cc1cc(C)n(C2CCCN(C(=O)Cc3ccc(C#N)cc3)C2)n1 (stereo not drawn)  29.7%
68. O=C(CC1CC1)N1CCC2(CC1)CN(c1cccnc1)C(=O)CO2  30.3%
69. CN(CC(=O)NS(=O)(=O)c1cccs1)Cc1ccccc1  32%
70. CCC(CNC(=O)c1ccc(C(N)=O)cc1)Oc1cccc(F)c1 (stereo not drawn)  33.2%
71. O=C(NCc1nncn1C1CCCCC1)C1CNCCO1 (stereo not drawn)  33.4%
72. CS(=O)(=O)N1CCC2(CN(C(=O)c3cccnc3)C2)C1  33.5%
73. COc1ccc(CNC(=O)NCCCNS(C)(=O)=O)cc1OC  33.8%
74. Cc1ccc(C(=O)N2CCC3(CCN(C(=O)c4cccnc4)C3)CC2)o1  34.7%
75. O=S(=O)(NCc1ccccc1)Nc1ccc(-n2cncn2)cc1  35%
76. O=C(c1ccco1)N1C[C@H]2CCCN(Cc3cccs3)[C@H]2C1  37%
77. Cn1cccc1C(=O)N1CCC2(CCN(C(=O)c3cccnc3)C2)CC1  37.6%
78. CC(C)(C)c1ncc(CNCC2CN(C3CC3)CCO2)s1 (stereo not drawn)  37.7%
79. Cc1cncc(C2CCCN(C(=O)c3cnco3)C2)n1 (stereo not drawn)  39.7%
80. CCC(C)Oc1ccc(CNCCNC(C)=O)cc1OC (stereo not drawn)  40.7%
81. CC(=O)N1CCN(c2ccc(Cl)nn2)C(=O)C1  40.8%
82. Cc1nc(-c2ccc(C(=O)O)cc2)cc(C2CCCN(C(C)C)C2)n1 (stereo not drawn)  41.2%
83. CCC(CNC(=O)Cn1ccnc1)Oc1cccc(F)c1 (stereo not drawn)  42.4%
84. COc1c(CNC2CCCN(c3ncccn3)C2)c(C(C)C)nn1C (stereo not drawn)  42.9%
85. Cc1ccc(F)c2c1CCCN2CC(=O)NC1CCS(=O)(=O)C1 (stereo not drawn)  45%
86. Cc1cccc(CN2CCCC(O)(CNCCc3c[nH]cn3)C2=O)c1 (stereo not drawn)  48.1%
87. CCN(Cc1ccoc1)C(=O)NC1CCN(CC2CCCC2)CC1  48.5%
88. CCCC(=O)N(Cc1ccncc1)C(C)CC (stereo not drawn)  49%
89. CN(CC(=O)NS(=O)(=O)c1ccc(F)cc1)Cc1ccccc1  50%
90. CCC(CNC(=O)CNC(C)=O)Oc1cccc(F)c1 (stereo not drawn)  51.7%
91. CCCN(CCC)S(=O)(=O)N(C)Cc1ccncc1  53.4%
92. Cc1ccc(N2CCC3(CCCN(C(=O)c4cccnc4)C3)C2)nn1 (stereo not drawn)  53.5%
93. O=C(c1ccncc1)N1CCC2(CC1)CCN(C(=O)c1cccnc1)C2  53.9%
94. CCC(CNC(=O)Cc1cc(C)on1)Oc1cccc(F)c1 (stereo not drawn)  54.5%
95. Cc1cccc(S(=O)(=O)NC(=O)CN(C)Cc2ccccc2)c1  55.1%
96. CCN(Cc1ccoc1)C(=O)NC1CCN(CC=C(C)C)CC1  57.2%
97. CCN(C)S(=O)(=O)N(CC)Cc1cccc(-c2ccncc2)c1  58.3%
98. CS(=O)(=O)N1CCC2(CCN(C(=O)c3cccnc3)CC2)C1  58.8%
99. CCOc1ccc(S(=O)(=O)N(CCOC)Cc2ccncc2)cc1F  58.8%
100. O=C(c1cccnc1)N1CCC2(CCN(C(=O)c3ccco3)CC2)C1  59.3%
101. COCCN(Cc1cccnc1)S(=O)(=O)c1cc(C)ccc1F  59.4%
102. CCC(C)Oc1ccc(CNCCNS(C)(=O)=O)cc1Cl (stereo not drawn)  60.2%
103. CCC(C)Oc1ccc(CNCCNC(C)=O)cc1Cl (stereo not drawn)  60.2%
104. O=C(c1cccnc1)N1CCC2(CCN(C(=O)N3CCCC3)CC2)C1  61.1%
105. O=C(c1ccco1)N1CCC2(CC1)C(=O)Nc1ccccc12  64.4%
106. CCC(C)Oc1ccc(CNCCc2c[nH]cn2)cc1Cl (stereo not drawn)  66.8%
107. O=C(N1CCCC1)N1CCC2(CC1)CN(c1cccnc1)C(=O)CO2  82.9%
108. NC(=O)N1CCC2(CCN(C(=O)c3cccnc3)CC2)C1  86.5%

— ChEMBL document CHEMBL4513216, “Probing the Open Global Health Chemical Diversity Library for Multistage-Active Starting Points for Next-Generation Antimalarials” (ACS Infect Dis, 2020)
